{
  "source": "PubChem BioAssay AID1508624",
  "about": "(National Center for Advancing Translational Sciences (NCATS), 2021)",
  "note": "Hit rate of the full screen: of about 48,000 compounds, about 120 (0.25%) were called active. Not shown: some 4% with an inconclusive outcome. The call rests on the fitted dose curve; in most records, active means well fitted activation curve with a large enough effect; inconclusive means small, poorly fitted or top-dose-only effect, or another doubt; inactive means no such curve, though single readings can be large or run the other way. The sample as a whole holds a higher share of actives than the screen did. Potency means the concentration at half of the fitted maximal effect.",
  "data": [
    {"test": "Primary qHTS for Identification of Small Molecule Activators of Huntingtin-Antisense Promoter Activity; further: nearly all actives have a fitted effect of over 55% in size", "details": "HEK293 HTT-AS promoter firefly luciferase reporter, 24 h; series mostly up to 57.5 µM; activity change, positive = activation: at the top concentration", "source_text": "Assay Provider: Russell L. Margolis M.D.\nDepartment Neurology, Johns Hopkins University School of Medicine, Baltimore, MD\nHuntington's Disease (HD) is a neurodegenerative disorder caused by a CAG repeat expansion in exon 1 of huntingtin (HTT). While there are currently no disease-modifying treatments for HD, recent efforts have focused on development of nucleotide-based therapeutics to lower HTT expression. As an alternative to siRNA or oligonucleotide methods, we hypothesized that suppression of HTT expression might be accomplished by small molecules that either (1) directly decrease HTT expression by suppressing HTT promoter activity or (2) indirectly decrease HTT expression by increasing the promoter activity of HTT-AS, the gene antisense to HTT that appears to inhibit expression of HTT.\nWe developed and employed a high throughput screen for modifiers of HTT and HTT-AS promoter activity using luminescent reporter HEK293 cells; of the 52,041 compounds tested, we identified 898 replicable hits. We used a rigorous stepwise approach to assess compound toxicity and the capacity of the compounds to specifically lower huntingtin protein in 5 different cell lines, including HEK293 cells, HD lymphoblastoid cells, mouse primary neurons, HD iPSCs differentiated into cortical-like neurons, and HD hESCs. We found no compounds which were able to lower huntingtin without lowering cell viability in all assays, though the potential efficacy of a few compounds at non-toxic doses could not be excluded.\nSEQUENCE No. (1, 2, 3, etc.); […] (e.g., Cells, Incubation, Reagent, etc.); VALUE and DESCRIPTION.\n1; Reagent; 4 uL; 2,500 Hek293 luciferase reporter cells per wells\n3; Compound; 23 nL; Control inhibitor / compound library\n5; Reagent; 2.5 uL; Firefly Luc reagent; Dual-Glo Luciferase Reporter Assay System (Promega)\n6; Time; 10 min; room temperature incubation\n7; Detection; Luminescence; FLuc\nNOTES (numbers refer to sequence above)\n1; High-throughput screening, measuring luminescence from a Hek293 luciferase reporter, was performed in 1,536 well white-walled tissue-culture treated plates. 2,500 cells were plated in 4 µL of Opti-MEM per well using a Multidrop Combi Reagent Dispenser (ThermoFisher).\n2; Assay plates were cultured for 24 hours.\n3; Control inhibitor (PTC124; final concentration of 50 uM) and compound library (at final concentrations of 460 nM - 57.5 uM) were added to the assay plate using the Kalypsis Pintool Robotic System equipped with 1536 pinheads.\n4; Cells were then incubated for 24 hours at 37 degrees C prior to luminescence measurements.\n5; In all cases, luminescence was measured using the Dual-Glo Luciferase Reporter Assay System (Promega) following the manufacturer's instructions.\n6; Room temperature incubation.\n7; Luminescence signal was obtained using the PerkinElmer ViewLux plate reader. Results were normalized to vehicle control (0% activity) and zero RLU (-100% activity).", "values": [
      {"smiles": "COc1ccc(Cn2ccnc2SCC(=O)NCc2ccco2)cc1", "activity change, positive = activation": "1.47% (inactive)"},
      {"smiles": "O=C(NCc1ccc(Cl)cc1)c1ccc2c(c1)nnn2C1CCCC1", "activity change, positive = activation": "-2.28% (inactive)"},
      {"smiles": "CSc1ccccc1-c1nnc(NC(=O)c2ccc3c(c2)OCCO3)o1", "activity change, positive = activation": "23.7% (inactive)"},
      {"smiles": "CCCN(C(=O)Cn1cc(S(=O)(=O)N2CCN(c3ccccc3F)CC2)c2ccccc2c1=O)c1cccc(C)c1", "activity change, positive = activation": "-11.8% (inactive)"},
      {"smiles": "CCC(=O)N1c2ccccc2CC1C(=O)N1CCN(c2cccc(OC)c2)CC1", "note": "(configuration not stated)", "activity change, positive = activation": "-17.5% (inactive)"},
      {"smiles": "O=C(CC(c1cccs1)N1Cc2ccccc2C1=O)Nc1ccc(F)cc1F", "note": "(configuration not stated)", "activity change, positive = activation": "-27.2% (inactive)"},
      {"smiles": "COc1cccc(C(=O)Nc2ccc3oc(-c4ccc5ccccc5c4)nc3c2)c1", "activity change, positive = activation": "17.6% (inactive)"},
      {"smiles": "Cc1ccc2nc(-c3ccc(C)c(NC(=O)Cc4ccccc4)c3)oc2c1", "activity change, positive = activation": "-72.1% (inactive)"},
      {"smiles": "Cc1ccc(N2CC(NC(=O)Cc3cccs3)CC2=O)cc1", "note": "(configuration not stated)", "activity change, positive = activation": "-7.5% (inactive)"},
      {"smiles": "COc1ccc(OC)c(-c2noc(N3CCN(c4cc(Cl)ccc4C)CC3)n2)c1", "activity change, positive = activation": "-30% (inactive)"},
      {"smiles": "Cc1cccc(N2CCN(C(=O)Cn3ncc4c5ccccc5n(C)c4c3=O)CC2C)c1", "note": "(configuration not stated)", "activity change, positive = activation": "-6.74% (inactive)"},
      {"smiles": "Cc1cccc(N2CCN(C(=O)CCn3c(=O)c4cccn4c4cccnc43)CC2C)c1", "note": "(configuration not stated)", "activity change, positive = activation": "-33.7% (inactive)"},
      {"smiles": "Cc1ccc(C)c(OCC(=O)Nc2sc3c(c2C#N)CCCC3)c1C", "activity change, positive = activation": "-6.79% [at 11.5 µM, percent change from vehicle, -100% = no light] (inactive)"},
      {"smiles": "COc1ccc(-c2c3c(=O)n(C)c(=O)n(C)c3c3c(C)nc4ccccc4n23)cc1", "activity change, positive = activation": "-13.8% (inactive)"},
      {"smiles": "CCOc1ccc(CCNC(=O)c2csc3c2CCCCC3)cc1", "activity change, positive = activation": "-21.7% (inactive)"},
      {"smiles": "COc1ccc2[nH]c3c(c2c1)CCN(C(=O)CCC1CCCC1)C3c1ccc(F)cc1", "note": "(configuration not stated)", "activity change, positive = activation": "-32.3% (inactive)"},
      {"smiles": "CCOc1ccc(NC(=O)c2c(NC(=O)Cc3ccccc3)sc3c2CCCCC3)cc1", "activity change, positive = activation": "-10.1% (inactive)"},
      {"smiles": "Cc1cccc(S(=O)(=O)c2cn(Cc3ccccc3)c3cc(N4CCOCC4)c(F)cc3c2=O)c1", "activity change, positive = activation": "-22% (inactive)"},
      {"smiles": "Cc1cc(C)cc(NC(=O)Cn2nc(N3CCN(c4ccccc4)CC3)ccc2=O)c1", "activity change, positive = activation": "-25.9% (inactive)"},
      {"smiles": "O=C(Nc1cc(C(F)(F)F)ccc1Cl)c1cc2nc(-c3ccc4c(c3)OCO4)cc(C(F)(F)F)n2n1", "activity change, positive = activation": "13.7% (inactive)"},
      {"smiles": "CCCOc1ccc(-c2cccc(NS(=O)(=O)c3ccccc3)c2)nn1", "activity change, positive = activation": "-27.3% (inactive)"},
      {"smiles": "O=C(NCC(c1ccc(Cl)cc1)N1CCOCC1)c1ccccc1F", "note": "(configuration not stated)", "activity change, positive = activation": "-2.89% (inactive)"},
      {"smiles": "O=S(=O)(c1ccc2nc(N3CCN(c4cccc(Cl)c4)CC3)ccc2c1)N1CCCCC1", "activity change, positive = activation": "-6.05% (inactive)"},
      {"smiles": "Cc1nnc(SCC(=O)NCc2ccccc2Cl)c2nn(-c3ccccc3)c(C)c12", "activity change, positive = activation": "-52.7% (inactive)"},
      {"smiles": "COc1ccc(-c2onc(C)c2C)cc1S(=O)(=O)NCCc1ccccc1", "activity change, positive = activation": "-33.1% (inactive)"},
      {"smiles": "Cc1ccc(C(=O)Nc2cc3c(cc2N2CCCC2)n(C)c(=O)c(=O)n3C)cc1", "activity change, positive = activation": "-7.49% (inactive)"},
      {"smiles": "CCCC(=O)N1CCN(c2nc3c(OC)ccc(C)c3s2)CC1", "activity change, positive = activation": "-10.6% (inactive)"},
      {"smiles": "COc1cccc(-n2cc(C(=O)NCc3cccc(Cl)c3)c3ccccc3c2=O)c1", "activity change, positive = activation": "-25.7% (inactive)"},
      {"smiles": "Cc1nc(SCC(=O)Nc2ccc(C(=O)O)cc2)n[nH]1", "activity change, positive = activation": "-6.31% (inactive)"},
      {"smiles": "COc1cc(OC)cc(C(=O)Nc2ccc3nc(Nc4cccc(C(F)(F)F)c4)cc(C)c3c2)c1", "activity change, positive = activation": "-45.6% (inactive)"},
      {"smiles": "CCOc1cc(C=C2C(=O)N(c3ccccc3)N=C2C)cc(Cl)c1OCC(=O)OC", "activity change, positive = activation": "-27.3% (inactive)"},
      {"smiles": "CCOc1ccc(-c2cc3c(=O)n(CC(=O)NCc4ccc(OC)cc4)ccn3n2)cc1", "Potency": "447 nM (active)"},
      {"smiles": "COCCNC(=O)c1ccc2c(c1)N=C(C)c1cc(C)ccc1S2", "activity change, positive = activation": "-31.8% (inactive)"},
      {"smiles": "CCCS(=O)(=O)Nc1cccc(-c2cn3ccsc3n2)c1", "activity change, positive = activation": "0.221% (inactive)"},
      {"smiles": "CCOc1cc(CNC(=O)c2sc3ncnc(N(C)C4CCCCC4)c3c2C)ccc1OC", "activity change, positive = activation": "-35.7% (inactive)"},
      {"smiles": "Cc1ccc(OC(=O)CSc2nnc(-c3cccs3)o2)cc1", "activity change, positive = activation": "18.6% (inactive)"},
      {"smiles": "CCOC(=O)N1CCC(NC(=O)c2cnn(-c3cccc(C)c3)c2C2CCN(C(=O)OC(C)(C)C)CC2)CC1", "activity change, positive = activation": "7.44% (inactive)"},
      {"smiles": "COc1cccc(-n2c(=O)c3c(C)c(C(=O)N(C)C)sc3n(CC(=O)NCCc3ccc(OC)c(OC)c3)c2=O)c1", "activity change, positive = activation": "-9.08% (inactive)"},
      {"smiles": "COc1ccccc1N1CCN(C(CNC(=O)C(=O)NCc2ccc(C)cc2)c2cccnc2)CC1", "note": "(configuration not stated)", "activity change, positive = activation": "-57.5% (inactive)"},
      {"smiles": "CCn1c(CN2CCC(C)CC2)nc2cc(NC(=O)c3ccccc3[N+](=O)[O-])ccc21", "activity change, positive = activation": "-14.8% (inactive)"},
      {"smiles": "Cc1ccccc1CCNC(=O)C1CCN(c2nc3ccccc3nc2C(F)(F)F)CC1", "activity change, positive = activation": "-6.9% (inactive)"},
      {"smiles": "O=C(Nc1nc2ccc(F)cc2s1)c1nc(SCc2ccccc2F)ncc1Cl", "activity change, positive = activation": "0% (inactive)"},
      {"smiles": "Cc1ccc(OCC(=O)OCc2cc(=O)n3nc(C4CC4)sc3n2)cc1C", "activity change, positive = activation": "-14.4% (inactive)"},
      {"smiles": "CCOc1ccc(N(CC)S(=O)(=O)N2CCCC(C(=O)NCc3ccc(SC)cc3)C2)cc1", "note": "(configuration not stated)", "activity change, positive = activation": "-54.2% (inactive)"},
      {"smiles": "Cc1ccc(C)c(Cn2c(C)c(CNCc3ccc(F)cc3)c(C(=O)O)c2C)c1", "activity change, positive = activation": "-17.8% (inactive)"},
      {"smiles": "COc1cc(C(=O)Nc2ccc(OCc3cc(=O)n4ccc(C)cc4n3)cc2)cc(OC)c1OC", "activity change, positive = activation": "-0.483% (inactive)"},
      {"smiles": "CC(C)CNc1ncnc2c1nnn2C", "activity change, positive = activation": "5.96% (inactive)"},
      {"smiles": "Cc1cc(C)cc(OCC(=O)Nc2c(C(=O)c3ccccc3)oc3ccccc23)c1", "activity change, positive = activation": "-4.18% (inactive)"},
      {"smiles": "COc1ccc(CNC(=O)COCc2cc(-c3cccs3)on2)cc1OC", "activity change, positive = activation": "-12% (inactive)"},
      {"smiles": "CC(C)(C)c1ccc(C(=O)NCC(c2ccc(Cl)cc2)N2CCOCC2)cc1", "note": "(configuration not stated)", "activity change, positive = activation": "-34.2% (inactive)"},
      {"smiles": "Cc1cc(Cl)ccc1NC(=O)Cc1ccc(NC(=O)N2CCCCc3ccccc32)cc1", "activity change, positive = activation": "-3.06% (inactive)"},
      {"smiles": "CCCOC(=O)c1c(NC(=O)c2cc3nc(-c4ccc(OC)cc4)cc(C(F)(F)F)n3n2)sc2c1CCCC2", "activity change, positive = activation": "-19.6% (inactive)"},
      {"smiles": "Cc1cc(C)cc(NC(=O)CCCc2nc(-c3ccccc3Cl)no2)c1", "activity change, positive = activation": "-12.4% (inactive)"},
      {"smiles": "Cc1ccc(-c2cnc(NCc3ccc(C(C)C)cc3)n2C)cc1", "activity change, positive = activation": "-15.5% (inactive)"},
      {"smiles": "Oc1ccccc1-c1nc2ccc(Cl)cn2c1Nc1ccc2c(c1)OCCO2", "activity change, positive = activation": "-11.4% (inactive)"},
      {"smiles": "CCOc1ccc(NC(=O)c2c(NCc3cccc(OC)c3OC)sc3c2CCC3)cc1", "activity change, positive = activation": "-5.92% (inactive)"},
      {"smiles": "COc1ccc(NC(=O)COCc2cc(-c3ccco3)on2)cc1", "activity change, positive = activation": "7.49% (inactive)"}
    ]}
  ]
}
